From PubChem
Peg3 prom inh – reduces Peg3 promoter-driven luciferase expression in HeLa | HeLa PEG-Prom luciferase reporter, luminescence, overnight | inhibition, % at 20 µM | 360,000 compounds, 1.7% hits | AID 588405;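 active means inhibition of at least 50% at 20 µM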
HIF-2a block – blocks HIF-2a reporter activity | 786-0 RCC cells HIF-2a reporter, luciferase luminescence, overnight | inhibition, % at 18.8 µM | 360,000 compounds, 0.72% hits;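 active means inhibition of the luminescence signal of 40% or more relative to plate controls, in a single-dose primary screen at 18.75 µM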
KKLEB cytotox – reduces viability of KKLEB cystic fibrosis airway cells. activity change (cytotoxicity), % at 5 µM. KKLEB CF airway cells viability, ATPlite luminescence, overnight; hits give low values; cells stimulated with P. aeruginosa culture filtrate. 360,000 compounds, 0.36% hits;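 active means corrected activity change at or below -50% at 5 µM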
ABHD5 PLIN5 PPI – ABHD5-PLIN5 protein interaction inhibition. Split G. princeps luciferase complementation, luminescence, 4 h. inhibition, % at 4 µM. 360,000 compounds, 0.78% hits. AID 602281;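 active means inhibition above the mean inhibition across every tested compound plus 3 SD, cut at about 22% in these data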;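 further: 0% = DMSO only wells and the 100% control is not disclosed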
Target sequence (Q00G26 whole entry, looked up): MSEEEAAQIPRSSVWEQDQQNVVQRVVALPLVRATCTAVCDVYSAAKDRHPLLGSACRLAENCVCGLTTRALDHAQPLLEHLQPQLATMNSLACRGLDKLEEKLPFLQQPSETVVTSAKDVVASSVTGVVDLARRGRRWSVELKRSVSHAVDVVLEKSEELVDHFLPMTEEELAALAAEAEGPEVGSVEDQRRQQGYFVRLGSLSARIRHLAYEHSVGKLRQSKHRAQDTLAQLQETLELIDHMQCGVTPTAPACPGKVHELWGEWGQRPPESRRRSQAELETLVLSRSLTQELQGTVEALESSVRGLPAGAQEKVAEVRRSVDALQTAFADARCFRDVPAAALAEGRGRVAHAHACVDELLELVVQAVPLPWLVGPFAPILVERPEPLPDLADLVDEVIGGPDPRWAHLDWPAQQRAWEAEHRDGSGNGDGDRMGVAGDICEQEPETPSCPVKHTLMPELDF
Target sequence (Q8WTS1 whole entry, looked up): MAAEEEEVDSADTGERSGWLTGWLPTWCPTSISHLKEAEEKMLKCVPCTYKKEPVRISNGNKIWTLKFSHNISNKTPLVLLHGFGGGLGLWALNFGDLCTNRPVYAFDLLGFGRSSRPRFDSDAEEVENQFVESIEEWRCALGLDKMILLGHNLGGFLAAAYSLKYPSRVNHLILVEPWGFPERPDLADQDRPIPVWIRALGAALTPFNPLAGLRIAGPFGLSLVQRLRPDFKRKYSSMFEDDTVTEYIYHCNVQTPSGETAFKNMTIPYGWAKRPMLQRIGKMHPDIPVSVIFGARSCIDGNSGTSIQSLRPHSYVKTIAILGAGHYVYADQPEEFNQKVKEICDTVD
CF NFkB inh – blocks PAF-induced NF-kB reporter in cystic fibrosis cells; 360,000 compounds, 0.86% hits; inhibition, % at 5 µM; AID 588850; KKLEB NF-kB-GFP reporter, GFP fluorescence overnight;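 active means at least 50% inhibition at 5 µM, scaled per plate between neutral and stimulator controls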;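 further: PAF is a Pseudomonas aeruginosa culture filtrate used as stimulus; plate controls were PAF-stimulated DMSO wells for no effect and unstimulated DMSO wells for full effect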
Mdm2-MdmX inh – human Mdm2/MdmX binding inhibition. O15151+Q00987. SaOS-2 split-luciferase Mdm2/MdmX complementation, luminescence. inhibition, % at 8 µM. 330,000 compounds, 3% hits;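 active means inhibition of at least 50% at 8 µM in the primary screen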
Mdm2-MdmX conf – confirmation of human Mdm2/MdmX interaction inhibitors; Mdm2-MdmX binding, luminescent assay; AID 489028; inhibition, % at 8 µM; shares compounds with Mdm2-MdmX inh; 10,000 compounds, 55% hits; in the data active means inhibition above about 40%
FLuc counter – inhibits full-length luciferase, flagging false Mdm2/MdmX hits. SaOS-2 full-length luciferase counterscreen, luminescence. 6,200 compounds, 77% hits. shares compounds with Mdm2-MdmX inh. inhibition, % at 8 µM;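 active means mean inhibition at 8 µM reaching about 37%, which flags the compound as non-specific, limit read from the data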;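 further: p53-null SaOS-2 cells with luciferase driven by a doxycycline-inducible promoter; compound on cells about two nights before reading with doxycycline added after day one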
Numbers without * were called inactive; . = no result given. A selection: hits, their analogues and other compounds. The true share with any hit is near 4.6%.

SMILES	Peg3 prom inh	HIF-2a block	KKLEB cytotox	ABHD5 PLIN5 PPI	CF NFkB inh	Mdm2-MdmX inh	Mdm2-MdmX conf	FLuc counter
NC(=S)NN=Cc1cc(-c2cccc(N)c2)ccn1	25.4	-75.1	-7.0	-16.0	17.8	.	.	.
O=C1NC[C@H](CCCCN2C[C@H](Cc3ccccc3)N(Cc3ccccc3)C(=O)C2=O)N(CCC2CCCCC2)C1=O	.	-5.9	.	0.3	.	.	.	.
CC(C)N(CCNC(=O)c1nn(Cc2ccccc2)c(=O)c2ccccc12)C(C)C	8.9	11.8	1.5	7.5	-19.3	24.8	.	.
CCC(C)N(C(=O)CSc1nnc(COc2ccccc2F)n1N)C1CCS(=O)(=O)C1 (configuration not stated)	-3.6	11.3	13.6	6.2	16.6	31.1	.	.
Cc1cc(-n2c(C)cc(C(=O)CSc3nnc4sc5ccccc5n34)c2C)no1	3.2	-16.7	4.7	-9.3	-6.7	24.1	.	.
Cc1ccc(C(=O)C[n+]2ccc(Cc3ccccc3)cc2)cc1	0.7	16.2	8.9	5.9	4.5	51.6*	43.6*	63.4*
Cc1cc2c(SCC(=O)Nc3cccc(O)c3)ncnc2s1	-58.4	-28.4	8.6	-1.5	-0.1	.	.	.
CN(C)C(=O)N1CCN(C(=O)c2ccccc2Sc2ccccc2C#N)CC1	14.3	-60.5	-10.5	-4.2	-1.3	52.8*	-6.8	.
O=C(Nc1ccccn1)c1ccc(C(=O)c2ccccc2)cc1	-349.9	-209.4	-18.4	1.5	9.2	-76.7	.	.
COc1ccc(-c2ccc3c(c2)S(=O)(=O)c2cccc(C(=O)NCc4ccccc4Cl)c2C3=O)cc1OC	4.7	-31.9	-5.5	-1.4	17.2	21.6	.	.
COc1cc(OC)cc(C(=O)N2CCN(C(=O)c3ccc(OC)c(OC)c3)CC2)c1	17.5	12.4	2.9	-2.9	13.1	1.3	.	.
COc1ccc(C(C)(NC(C)=O)c2nc(-c3ccncc3)cs2)cc1 (configuration not stated)	-1.3	19.9	0.7	-0.7	-14.0	.	.	.
COc1ccc(C(C(=O)NC2CCCC2)N(C(=O)c2snc(-c3ccc(F)cc3)c2N)c2cccc(F)c2)cc1 (configuration not stated)	50.6*	4.4	-22.0	-1.7	6.5	61.9*	7.2	.
O=C(c1ccc(S(=O)(=O)Cc2ccccc2Cl)c([N+](=O)[O-])c1)N1CCOCC1	19.9	11.2	-5.1	2.5	10.6	51.1*	42.0*	49.0*
CCc1ccc(NC(=O)c2cnc(N3CCN(c4ccccn4)CC3)c3ccccc23)cc1	64.8*	-34.0	-14.5	2.4	22.7	63.9*	56.0*	59.5*
CCOC(=O)[C@]12CCC=C1N(Cc1ccccc1)C(=O)[C@H](CC(=O)NCc1ccccc1)C2	.	-11.8	.	-9.9	.	.	.	.
CCOc1ccc(C(=O)Nc2ccc(NC(=O)c3cccs3)cc2)cc1[N+](=O)[O-]	26.8	7.1	-27.5	-4.9	22.6	54.2*	9.3	.
O=C(O)c1ccc(C(=O)C(=O)c2ccccc2)cc1	-11.2	12.4	1.3	2.7	2.5	10.0	.	.
O=C1N/C(=C/c2cccs2)C(=O)N1Cc1ccc(Br)cc1	7.1	1.5	24.4	4.4	-19.8	53.6*	8.4	.
CCOc1ccccc1N1CCN(C(=O)C2CSC3(C)CCC(=O)N23)CC1 (configuration not stated)	-7.2	11.2	3.7	-1.0	-14.7	-25.2	.	.
CCCCCCSc1ccc(-c2nc3cc(C)ccn3c2NC2CCCCC2)cc1	27.7	-12.1	5.0	-3.4	9.5	50.6*	-1.6	.
CN(C)c1cc(Nc2ccc(O)cc2)c([N+](=O)[O-])c2nonc12	-3.2	7.9	0.3	2.3	-3.9	-2.9	.	.
N=c1c2c(-c3ccccc3)c(-c3ccccc3)n(Cc3ccco3)c2ncn1Cc1ccco1	104.7*	30.2	-13.5	16.9	28.7	97.6*	46.3*	31.4
